# Screening results as filed in PubChem BioAssay.
# Shown are actives, neighbours in structure and some others; about 3.8% of the full set was active somewhere.
# Gli-Sufu block: blocks Gli-Sufu signaling in a luciferase reporter. 340,000 tested, 0.74% active. Sufu-KO-LIGHT fibroblasts, Gli luciferase reporter luminescence. inhibition, % at 5 µM;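 active = inhibition above about 55%, limit read from the data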;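 also: 0% = DMSO-treated cells and 100% = wells with medium but no cells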
# Mdm2 MdmX PPI: inhibitors of human Mdm2/MdmX interaction; SaOS-2 split-luciferase Mdm2/MdmX complementation, luminescence; AID 485346; inhibition, % at 8 µM; 330,000 tested, 3% active;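 active = inhibition of at least 50% at 8 µM in the primary screen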
# Target sequence (O15151 whole entry, looked up): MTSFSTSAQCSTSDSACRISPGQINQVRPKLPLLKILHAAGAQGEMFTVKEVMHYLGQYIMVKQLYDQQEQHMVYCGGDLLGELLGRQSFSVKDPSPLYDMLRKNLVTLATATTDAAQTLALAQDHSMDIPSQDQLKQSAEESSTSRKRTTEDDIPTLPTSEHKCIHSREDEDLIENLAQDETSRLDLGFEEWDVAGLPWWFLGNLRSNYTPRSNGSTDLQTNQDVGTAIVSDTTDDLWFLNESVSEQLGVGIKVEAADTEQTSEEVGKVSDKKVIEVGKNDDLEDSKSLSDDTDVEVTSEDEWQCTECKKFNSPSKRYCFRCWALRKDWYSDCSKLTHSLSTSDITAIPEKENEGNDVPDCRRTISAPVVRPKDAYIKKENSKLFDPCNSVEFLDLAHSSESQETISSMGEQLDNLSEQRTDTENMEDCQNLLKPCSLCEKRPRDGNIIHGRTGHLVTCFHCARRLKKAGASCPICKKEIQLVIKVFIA
# Target sequence (Q00987 whole entry, looked up): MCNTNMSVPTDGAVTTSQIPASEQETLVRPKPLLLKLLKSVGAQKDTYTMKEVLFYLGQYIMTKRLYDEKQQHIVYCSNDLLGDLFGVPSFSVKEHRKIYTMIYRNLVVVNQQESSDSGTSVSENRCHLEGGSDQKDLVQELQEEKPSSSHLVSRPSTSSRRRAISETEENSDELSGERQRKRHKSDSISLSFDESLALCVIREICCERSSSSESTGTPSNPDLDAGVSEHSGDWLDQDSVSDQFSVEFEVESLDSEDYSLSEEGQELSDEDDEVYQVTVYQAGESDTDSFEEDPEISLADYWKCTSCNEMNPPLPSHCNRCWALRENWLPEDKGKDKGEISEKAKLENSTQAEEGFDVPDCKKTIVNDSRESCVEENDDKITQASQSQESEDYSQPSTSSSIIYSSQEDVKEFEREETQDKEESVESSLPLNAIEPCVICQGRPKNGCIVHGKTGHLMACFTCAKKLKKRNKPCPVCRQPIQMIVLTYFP
# Shn3 3UTR inh: Schnurri-3 reporter inhibition in Clone20 osteoblasts. Clone20 osteoblast Shn3 3'UTR firefly luciferase, 24 h. inhibition, % at 12.5 µM. 360,000 tested, 0.52% active. AID 588674;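 active = mean inhibition of at least 75% with every replicate also reaching 75%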;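 also: 0% = median of neutral control wells and 100% = pilot-screen positive control compound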
# 697 NFkB inh: lowers PMA/ionomycin-induced NF-kB signal in 697 B cells. inhibition, % at 4 µM. AID 435022. 697 B-cell NF-kB luciferase reporter, 16 h. 330,000 tested, 0.33% active; in the data active = inhibition above about 35%
# Jurkat NFkB inh: inhibitors of the PMA/ionomycin-induced NF-kB reporter in Jurkat cells; PMA/ionomycin-induced NF-kB luciferase reporter, luminescence; inhibition, % at 4 µM; 330,000 tested, 0.53% active; AID 435003; in the data active = inhibition above about 50%
# Gli-Sufu confirm: Gli-SUFU antagonism confirmation, single concentration. shares compounds with Gli-Sufu block. Sufu-KO-LIGHT cells, Gli luciferase reporter, luminescence. inhibition, % at 5 µM. 2,500 tested, 40% active. AID 602428;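 active = mean inhibition at 5 µM reaching about 45%, limit read from the data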;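 also: plate controls were DMSO-treated cells for no effect and wells lacking cells for full effect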
# Gli cytotox: cytotoxicity counter-screen for Gli-SUFU antagonists; shares compounds with Gli-Sufu block; Sufu-KO-LIGHT cells cytotoxicity, ATP luminescence; cytotoxicity, % at 5 µM; 2,500 tested, 32% active; AID 651994;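 active = mean cytotoxicity at 5 µM above about 25%, limit read from the data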;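 also: cells exposed to compound overnight for roughly 16 to 18 hours; plate controls were DMSO wells with cells for no effect and medium without cells for full effect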
# Wnt3a counter: Wnt3a reporter inhibition counter-screen; 2,500 tested, 20% active; shares compounds with Gli-Sufu block; Wnt-LIGHT cells, Wnt3a-driven luciferase reporter, luminescence; AID 651995; inhibition, % at 6.25 µM;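 active = mean inhibition above about 25%, limit read from the data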
# An asterisk follows results filed as active; / = no result shown.
SMILES,Gli-Sufu block,Mdm2 MdmX PPI,Shn3 3UTR inh,697 NFkB inh,Jurkat NFkB inh,Gli-Sufu confirm,Gli cytotox,Wnt3a counter
COc1ccc(/C=C2\SC(=S)N(CCCC(=O)Nc3ccccc3C(=O)O)C2=O)cc1OC,1,11,18,8,23,/,/,/
COc1ccccc1NC(=S)N(Cc1ccco1)Cc1cc2cc(C)ccc2[nH]c1=O,-7,40,16,3,13,/,/,/
CCCCNC(=O)c1cn(CC)c2ccc(S(=O)(=O)N3CCCCCC3)cc2c1=O,52,2,13,16,23,19,40*,-28
O=C(C1CCCN1S(=O)(=O)c1cccc2nsnc12)N1CCN(c2ccc(F)cc2)CC1 (stereo not given),58*,22,5,-4,-1,20,-10,-25
CCOC(=O)N1C2=NC(C(=O)OC)=C(C(=O)OC)[C@@H]3N(Cc4ccccc4)c4ccccc4[C@]23C[C@H]1C(=O)OC,10,6,/,8,6,/,/,/
COc1ccc(N2CC(C(=O)N/N=C/c3c[nH]c4ccccc34)CC2=O)cc1 (stereo not given),-4,-6,6,-9,-3,/,/,/
CCOC(=O)c1c(C)[nH]c(C)c1S(=O)(=O)N(C)CC(=O)NCc1cccc(C)c1,51,7,-13,-5,9,5,-4,-23
C=C(C)Cn1c(CN(C)Cc2ccccc2)nc2c1c(=O)n(C)c(=O)n2C,58*,18,68,-24,21,25,38*,-8
O=C(NCc1ccccn1)c1ccc(Cn2cc(C(F)(F)F)ccc2=O)cc1,62*,-4,-5,6,7,10,3,-15
COc1cc2c(c(OC)c1OC)-c1ccc(OC)c(=O)cc1C(NC(=O)c1ccccc1)CC2 (stereo not given),45,/,0,/,/,/,/,/
CC(C)c1cccc(C(C)C)c1NC(=O)OC1CCCCC1,/,/,6,/,/,/,/,/
COc1ccc(C(=O)C[n+]2cc(-c3ccc(OC)cc3)n3c2CCCC3)cc1,73*,37,43,-19,37,68*,26*,-4
CN(C)c1nc(-c2ccccc2)c2cc(Cl)ccc2n1,-1,2,6,5,10,/,/,/
COCCN1C[C@@H](CO)O[C@@H](n2cnc3c(N4CCN(c5ccccc5)CC4)ncnc32)C1,/,/,-3,/,/,/,/,/
O=C(CSc1ncn[nH]1)Nc1ncc(C(F)(F)F)cc1Cl,-1,-21,13,9,-11,/,/,/
O=C1NC(c2cccc3ccccc23)Nc2ccc(Cl)cc21 (stereo not given),61*,/,26,/,/,59*,64*,-73
CC1=NN(c2nc(-c3ccc(Cl)cc3)cs2)C(=O)C1,-4,1,-4,-70,-42,/,/,/
Cn1c(=O)c(=O)n(C)c2cc(S(=O)(=O)CCC(=O)Nc3ccccc3C(F)(F)F)ccc21,/,/,-8,/,/,/,/,/
CSCCOC(=O)C1=C(C)NC(=O)NC1c1ccc2c(c1)OCO2 (stereo not given),33,8,8,-12,-7,/,/,/
O=C(Nc1nc2ccccc2n1Cc1ccc(Cl)cc1)c1ccco1,-2,26,37,-35,-5,/,/,/
CN(c1ccccc1)S(=O)(=O)c1cccc(C(=O)NCCCN2CCCC2=O)c1,-4,-13,-1,16,16,/,/,/
CN(CCOc1ccc(Cl)cc1)C(=O)c1cccc(S(=O)(=O)N2CCN(c3ccccc3)CC2)c1,51,/,49,/,/,58*,34*,-6
CC[n+]1c(/C=C/Nc2ccccc2)sc2ccccc21,68*,18,92*,16,-5,81*,37*,30*
CC(C)NS(=O)(=O)c1ccc2c(c1)oc(=O)n2C,57*,-18,10,-3,-1,10,2,-10
Cc1ccc(-c2nc3ccccc3s2)cc1NC(=S)NC(=O)/C=C/c1ccco1,-1,14,-5,-222,-112,/,/,/
SMILES,Gli-Sufu block,Mdm2 MdmX PPI,Shn3 3UTR inh,697 NFkB inh,Jurkat NFkB inh,Gli-Sufu confirm,Gli cytotox,Wnt3a counter
CC1(C)CC(N2CCCC2)=CC(=[N+]2CCCC2)C1,82*,19,64,20,36,86*,34*,35*
Cn1c(/C=C/c2ccccc2)nc2ccccc2c1=O,24,-25,-49,-44,-56,/,/,/
COc1cc(/C=N/NC(=O)c2ccc(C)nc2)cc([N+](=O)[O-])c1O,-3,14,-1,-1,-22,/,/,/
CCCn1c(N)c(C(=O)CSc2nnc(-c3ccoc3C)n2C)c(=O)n(C)c1=O,76*,12,-1,-4,-16,12,22,-25
COc1ccc2c(c1OC)C(=O)OC2C1c2c(cc3c(c2OC)OCO3)CCN1C (stereo not given),51,25,0,19,1,34,17,-6
CCN(c1ccccc1)S(=O)(=O)c1ccc(N2CCN(c3ccc(O)cc3)CC2)nc1,55*,5,28,-21,-2,29,4,-24
COC(=O)CCCC(=O)NCC1(N(C)Cc2ccccc2)Cc2ccccc2C1,-6,14,-1,-3,-7,/,/,/
COc1ccc(N2CCN(C(=O)c3ccc(CNS(=O)(=O)c4ccc(C)cc4)cc3)CC2)cc1,-16,26,23,-12,9,/,/,/
CC(C)C(=O)NC(=S)/C=C1/N(C)c2ccccc2C1(C)C,56*,28,71,-13,32,57*,17,12
O=C(O)Cn1cccc1C(=O)c1ccccc1,96*,6,-44,19,-10,9,4,-15
O=C(CN1C(=O)NC2(CCCC2)C1=O)OCc1c(F)cccc1Cl,-13,-8,-24,8,5,/,/,/
CCOCC(=O)Nc1cc([N+](=O)[O-])ccc1C,91*,26,-13,18,7,16,0,7
CC(Oc1ccc(Br)cc1Br)C(=O)Nc1cccnc1Cl (stereo not given),52,18,-4,-4,17,9,11,-31
O=C(Nc1ccc(F)c(Cl)c1)c1cc(C2CCCN(C(=O)c3cccs3)C2)on1 (stereo not given),/,/,0,/,/,/,/,/
NS(=O)(=O)c1ccc(CCNCc2ccccc2OCc2ccc(Cl)cc2)cc1,50,35,61,-20,21,15,9,-61
CC(=O)Oc1ccccc1C(=O)OCCN=C1NS(=O)(=O)c2ccccc21,-4,-13,15,17,11,/,/,/
COc1ccc(CCNC(=O)c2cc3c(=O)n4ccccc4nc3n(CCN3CCOCC3)c2=N)cc1,66*,-9,25,-28,41,21,5,-46
COc1ccc(NC(=O)COC(=O)Cn2cnc3ccccc32)cc1,-4,12,-18,13,-1,/,/,/
CC(=O)Nc1cc(-c2nn(CC(=O)N3CCCCC3)c(=O)c3ccccc23)ccc1N1CCOCC1,51,-23,18,-28,-10,16,9,-25
